# Laboratory results as given in PubChem BioAssay.
# Calls of active or inactive are those of the source.
# Assays:
# [1] = test system: Human papillomavirus type 1a protein E7 (residues 44-93); assay: HPV1a E7 fragment binders on microarrays, primary screen, biochemical, small-molecule microarray, residues 44-93, 635 nm fluorescence (AID 1108); details: small-molecule microarray binding, fluorescence 635 nm; higher = more signal;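 further: E7 fragment applied at 1 µg/mL in TBST for 1 h at 4 C; score combines spot fluorescence with its signal to noise ratio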
# [2] = modulators of HCV replicon luciferase signal, primary screen, HCV replication inhibitor project, Huh7 cells, luciferase reporter (AID 1109); details: 48 h, higher = more signal;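 further: huh7 hepatoma cells harbouring a luciferase neomycin HCV replicon reporter; luciferase luminescence as measure of HCV replicon replication; test concentration not given here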
# [3] = target: Left-right determination factor 2 (Homo sapiens) (UniProt O00292); assay: LEFTY2 binders on small-molecule microarrays, primary screen, biochemical, small-molecule microarray, 635 nm fluorescence scan (AID 1110); details: LEFTY2 binding, higher = more signal
# [4] = target: Calmodulin-1 (Homo sapiens) (UniProt P0DP23); assay: CALM1 binders on microarrays, EGTA buffer, profiling panel, biochemical, small-molecule microarray, Cy5-labelled CALM1 (AID 1111); details: Cy5-CALM1 binding fluorescence, higher = more signal;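 further: labelled calmodulin applied in Tris saline Tween buffer holding calcium plus EGTA and DTT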
# [5] = target: Calmodulin-1 (Homo sapiens) (UniProt P0DP23); assay: calcium-bound CALM1 binders on microarrays, profiling panel, artefact control for SMM control-protein annotation, biochemical, small-molecule microarray, Cy5-labelled CALM1, plus calcium (AID 1112); details: Cy5-CALM1 binding fluorescence, higher = more signal;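 further: score merges spot fluorescence with signal to noise from triplicate slides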
# [6] = small-molecule microarray binders of probe aWnt5a, primary screen, biochemical, biotinylated probe, 635/667 nm fluorescence (AID 1113); details: higher = more signal;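 further: score merges 667 nm fluorescence intensity with signal-to-noise per printed feature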
# [7] = small-molecule microarray binders of probe aShh, primary screen, biochemical, biotinylated probe, 635/667 nm fluorescence (AID 1114); details: higher = more signal;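 further: probe is biotin-labelled aShh protein from a stem cell growth factor screen; measures binding of labelled protein to compounds printed on the slide; score merges feature fluorescence at 667 nm with signal-to-noise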
# [8] = small-molecule microarray binders of probe aNog, primary screen, biochemical, biotinylated probe, 635/667 nm fluorescence (AID 1115); details: higher = more signal;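 further: probe is biotinylated aNog protein used at 0.15 µg/mL for 1 h at 4 C; z-score combines 667 nm fluorescence of each spot with its signal to noise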
# [9] = target: Torsin-1A-interacting protein 1 (Homo sapiens) (UniProt Q5JTV8); assay: LAP1 binders from COS7 cell lysate, primary screen, small-molecule microarray, 635/667 nm fluorescence (AID 1116); details: COS7-hLAP1 lysate binding, 635 nm fluorescence, higher = more signal
# [10] = target: Alpha-bungarotoxin (Bungarus multicinctus) (UniProt P60615); assay: alpha-bungarotoxin binders on microarray, profiling panel, artefact control for SMM control protein annotation, biochemical, small-molecule microarray, Alexa647 label, 635/667 nm fluorescence (AID 1117); details: alpha-BTX-A647 binding fluorescence, higher = more signal
# Albumin (Bos taurus) = Albumin (Bos taurus) (UniProt P02769); assay: bovine serum albumin binders on microarray, profiling panel, artefact control for SMM control protein annotation, biochemical, small-molecule microarray, Alexa647 label, 635/667 nm fluorescence (AID 1118); details: BSA-A647 binding, fluorescence 635 nm, higher = more signal;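 further: score merges 667 nm emission intensity and signal-to-noise per printed compound spot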
# [11] = small-molecule microarray binders of probe aXIP, primary screen, biochemical, NeuroSMM set, 635/667 nm fluorescence (AID 1119); details: higher = more signal, called active from +8 up or from −8 down;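 further: probe is the protein aXip251-270 applied at 1 µg/mL to compound-printed slides; binding of probe to printed compounds measured as 667 nm fluorescence plus signal to noise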
# [12] = small-molecule binders of probe aNOTCH3, primary screen, biochemical, small-molecule microarray, 635/667 nm fluorescence (AID 1120); details: higher = more signal;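 further: probe is a biotin-tagged antibody raised against NOTCH3 rather than NOTCH3 protein; score merges spot fluorescence near 667 nm with spot signal to noise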
# [13] = small-molecule binders of probe aNOTCH2, primary screen, biochemical, small-molecule microarray, 635/667 nm fluorescence (AID 1121); details: higher = more signal;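 further: score merges feature fluorescence read at 667 nm with its signal to noise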
# [14] = target: Carbonic anhydrase 2 (Homo sapiens) (UniProt P00918); assay: CAII small-molecule binders, profiling panel, biochemical, small-molecule microarray, Alexa647-labelled CAII (AID 1122); details: CAII-A647 binding fluorescence, higher = more signal
# [15] = COS7 lysate on small-molecule microarray, probe aHis, 635 nm (AID 1123); details: COS7 cell lysate, fluorescence, higher = more signal;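 further: z-score combines 667nm fluorescence intensity with signal-to-noise per printed compound spot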
# [16] = compound binding in COS7 lysate, probe aLAP1, primary screen, cell lysate, small-molecule microarray (AID 1124); details: probe aLAP1, fluorescence, higher = more signal;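 further: lysate comes from COS7 cells expressing LAP1 and is applied at 0.3 µg/mL; score merges spot fluorescence near 667 nm with signal-to-noise over triplicate slides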
# Sam68 (KHDRBS1) = assay: Sam68 small-molecule binders, primary screen, biochemical, small-molecule microarray, 635 nm fluorescence (AID 1125); details: small-molecule microarray binding, higher = more signal;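 further: score merges 667 nm channel intensity with signal to noise over triplicate slides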
# [17] = test system: Chordin-like protein 2 (CHRDL2); assay: CHRDL2 small-molecule binders, primary screen, biochemical, small-molecule microarray, 635 nm fluorescence (AID 1126); details: small-molecule microarray binding, fluorescence 635 nm; higher = more signal;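 further: printed compound slides probed with Chrdl2 protein at 4 µg/mL for 1 h at 4 C; score merges 667 nm emission intensity with signal to noise over three replicate slides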
# [18] = target: Concanavalin-A (Canavalia ensiformis) (UniProt P02866); assay: ConA small-molecule binders, primary screen, artefact control for SMM control protein annotation, biochemical, small-molecule microarray, Alexa647 label, 635 nm (AID 1127); details: ConA-A647 binding fluorescence, higher = more signal;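 further: z combines 667 nm emission intensity with signal-to-noise across three replicate slides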
# Concanavalin-A (Canavalia ensiformis), sequence (P02866 whole entry, looked up): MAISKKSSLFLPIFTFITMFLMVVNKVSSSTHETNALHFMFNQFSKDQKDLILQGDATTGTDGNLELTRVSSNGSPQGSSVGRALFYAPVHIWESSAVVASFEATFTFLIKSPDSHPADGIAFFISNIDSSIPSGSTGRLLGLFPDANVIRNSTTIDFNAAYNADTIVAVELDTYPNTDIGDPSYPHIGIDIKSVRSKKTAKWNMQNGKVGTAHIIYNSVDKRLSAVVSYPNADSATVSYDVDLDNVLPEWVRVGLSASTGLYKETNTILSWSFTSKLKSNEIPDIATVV
# Left-right determination factor 2 (Homo sapiens), sequence (O00292 whole entry, looked up): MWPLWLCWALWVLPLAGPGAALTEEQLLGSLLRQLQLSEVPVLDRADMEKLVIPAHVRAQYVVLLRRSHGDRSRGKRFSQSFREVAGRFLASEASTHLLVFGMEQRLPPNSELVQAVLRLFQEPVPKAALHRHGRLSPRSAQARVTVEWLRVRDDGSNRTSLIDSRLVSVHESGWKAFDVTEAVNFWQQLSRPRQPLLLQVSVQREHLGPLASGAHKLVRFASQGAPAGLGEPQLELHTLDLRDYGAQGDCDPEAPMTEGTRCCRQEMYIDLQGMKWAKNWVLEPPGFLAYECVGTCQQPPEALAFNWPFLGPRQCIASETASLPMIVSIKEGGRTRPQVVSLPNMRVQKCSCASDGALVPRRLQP
# Alpha-bungarotoxin (Bungarus multicinctus), sequence (P60615 whole entry, looked up): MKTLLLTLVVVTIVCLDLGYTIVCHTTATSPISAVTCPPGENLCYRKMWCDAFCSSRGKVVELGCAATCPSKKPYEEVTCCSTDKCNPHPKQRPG
# Albumin (Bos taurus), sequence (P02769 whole entry, looked up): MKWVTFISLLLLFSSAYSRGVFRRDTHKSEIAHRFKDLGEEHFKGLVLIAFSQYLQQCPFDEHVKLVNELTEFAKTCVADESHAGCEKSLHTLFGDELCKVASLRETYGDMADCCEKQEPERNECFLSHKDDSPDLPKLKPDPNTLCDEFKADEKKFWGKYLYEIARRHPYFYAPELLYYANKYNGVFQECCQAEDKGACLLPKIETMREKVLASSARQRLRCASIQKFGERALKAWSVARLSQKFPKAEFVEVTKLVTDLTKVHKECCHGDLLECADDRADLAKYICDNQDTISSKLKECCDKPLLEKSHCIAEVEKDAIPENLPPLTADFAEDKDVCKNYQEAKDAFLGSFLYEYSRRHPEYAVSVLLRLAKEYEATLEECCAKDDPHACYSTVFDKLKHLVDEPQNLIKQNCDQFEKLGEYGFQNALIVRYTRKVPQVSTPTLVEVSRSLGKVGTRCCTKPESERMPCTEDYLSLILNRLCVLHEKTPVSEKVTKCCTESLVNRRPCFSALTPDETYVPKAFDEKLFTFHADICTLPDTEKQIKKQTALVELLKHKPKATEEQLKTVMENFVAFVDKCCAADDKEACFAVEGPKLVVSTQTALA
# Torsin-1A-interacting protein 1 (Homo sapiens), sequence (Q5JTV8 whole entry, looked up): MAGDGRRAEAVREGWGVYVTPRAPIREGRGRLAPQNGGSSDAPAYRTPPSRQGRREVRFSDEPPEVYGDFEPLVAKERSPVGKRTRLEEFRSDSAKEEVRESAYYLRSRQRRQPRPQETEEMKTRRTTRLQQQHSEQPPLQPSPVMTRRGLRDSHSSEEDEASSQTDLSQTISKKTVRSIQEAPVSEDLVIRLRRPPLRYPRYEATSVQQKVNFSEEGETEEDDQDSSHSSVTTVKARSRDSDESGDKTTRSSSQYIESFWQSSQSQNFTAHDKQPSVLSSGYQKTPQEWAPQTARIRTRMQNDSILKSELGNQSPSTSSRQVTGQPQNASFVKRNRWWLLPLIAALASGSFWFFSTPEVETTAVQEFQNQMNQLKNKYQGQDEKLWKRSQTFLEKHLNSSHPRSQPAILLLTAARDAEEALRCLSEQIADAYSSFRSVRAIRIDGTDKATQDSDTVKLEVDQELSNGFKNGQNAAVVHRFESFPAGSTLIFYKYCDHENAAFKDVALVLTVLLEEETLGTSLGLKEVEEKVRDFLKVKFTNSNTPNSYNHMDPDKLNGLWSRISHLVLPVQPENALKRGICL
SMILES,composite z-score [1],z-score [2],composite z-score [3],composite z-score [4],composite z-score [5],composite z-score [6],composite z-score [7],composite z-score [8],composite z-score [9],composite z-score [10],composite z-score (Albumin (Bos taurus)),composite Z-score [11],composite z-score [12],composite z-score [13],composite z-score [14],composite z-score [15],composite z-score [16],composite z-score (Sam68 (KHDRBS1)),composite z-score [17],composite z-score [18]
CCOC(=O)C1=C[C@@H](C(C)(C)C)N(S(=O)(=O)c2ccc(C)cc2)[C@H]1c1ccc(C#N)cc1,1.41,-2.04,0.282,1.37,0.226,0.055,-0.154,0.618,0.918,1.09,0.684,-0.795 (inactive),0.0935,0.0655,0.632,2.72,0.969,1.31,0.582,1.09
CC(C)OC(=O)CC(=O)CC(O)c1cccc([N+](=O)[O-])c1 (stereo not given),1.31,-1.6,0.117,0.834,0.17,0.264,0.418,-0.138,1.24,0.288,0.799,-0.144 (inactive),0.241,-0.177,0.633,0.707,-0.107,1.22,0.01,0.828
CCCCN1CC=CC23O[C@@H]4/C=C\CCCOC(=O)C4[C@H]2C(=O)N(C(CO)C(C)C)[C@@H]3C1=O (stereo not given in full),-0.0052,-0.134,0.272,-0.11,-0.0085,-0.0482,0.0469,-0.51,0.0974,-0.838,-0.745,-0.108 (inactive),-0.0339,-0.0504,0.781,0.0745,-0.158,0.239,-0.0768,-0.592
COCCOC(=O)N1C(=O)[C@@]2(c3cc(C#CCCO)ccc31)[C@H](C(N)=O)[C@H]1C(=O)O[C@H](c3ccccc3)[C@H](c3ccccc3)N1[C@@H]2c1ccccc1OCCO,0.99,-2.12,0.432,1.03,0.114,-0.0445,-0.0165,0.135,1.08,2.08,0.69,0.689 (inactive),0.0727,-0.14,0.552,1.54,0.45,1.3,-0.0675,1.14
COC(=O)C(CC#Cc1ccc2c(c1)[C@]1(C(=O)N2)[C@H](C(=O)NC[C@H](O)c2ccccc2)[C@H]2C(=O)O[C@H](c3ccccc3)[C@H](c3ccccc3)N2[C@@H]1c1ccccc1OCCO)C(=O)OC,1.45,-1.92,0.441,0.413,-0.0643,-0.1,-0.167,0.149,1.67,1.61,-0.119,-0.154 (inactive),0.0779,-0.115,0.376,2.14,0.298,1.25,0.557,1.01
